For part of these data: Results with a measured potency or affinity are listed apart.
Tests used:
Set-up in all cases: scale not given: direction of the effect not stated beside the values
[1] = molecular target: Protein translocase subunit SecA (Escherichia coli (strain K12)) (UniProt P10408); experiment: Assay to Identify E. coli SecA ATPase Inhibitors; assay type: functional; details: 30 µM
[2] = molecular target: T1, Ubiquitin-activating enzyme e1, putative (Leishmania donovani (strain BPK282A1)) (UniProt E9BSI1); experiment: Leishmania donovani Ubiquitin Activating Enzyme (LdE1); assay type: functional; details: 30 µM
T1 sequence (whole entry): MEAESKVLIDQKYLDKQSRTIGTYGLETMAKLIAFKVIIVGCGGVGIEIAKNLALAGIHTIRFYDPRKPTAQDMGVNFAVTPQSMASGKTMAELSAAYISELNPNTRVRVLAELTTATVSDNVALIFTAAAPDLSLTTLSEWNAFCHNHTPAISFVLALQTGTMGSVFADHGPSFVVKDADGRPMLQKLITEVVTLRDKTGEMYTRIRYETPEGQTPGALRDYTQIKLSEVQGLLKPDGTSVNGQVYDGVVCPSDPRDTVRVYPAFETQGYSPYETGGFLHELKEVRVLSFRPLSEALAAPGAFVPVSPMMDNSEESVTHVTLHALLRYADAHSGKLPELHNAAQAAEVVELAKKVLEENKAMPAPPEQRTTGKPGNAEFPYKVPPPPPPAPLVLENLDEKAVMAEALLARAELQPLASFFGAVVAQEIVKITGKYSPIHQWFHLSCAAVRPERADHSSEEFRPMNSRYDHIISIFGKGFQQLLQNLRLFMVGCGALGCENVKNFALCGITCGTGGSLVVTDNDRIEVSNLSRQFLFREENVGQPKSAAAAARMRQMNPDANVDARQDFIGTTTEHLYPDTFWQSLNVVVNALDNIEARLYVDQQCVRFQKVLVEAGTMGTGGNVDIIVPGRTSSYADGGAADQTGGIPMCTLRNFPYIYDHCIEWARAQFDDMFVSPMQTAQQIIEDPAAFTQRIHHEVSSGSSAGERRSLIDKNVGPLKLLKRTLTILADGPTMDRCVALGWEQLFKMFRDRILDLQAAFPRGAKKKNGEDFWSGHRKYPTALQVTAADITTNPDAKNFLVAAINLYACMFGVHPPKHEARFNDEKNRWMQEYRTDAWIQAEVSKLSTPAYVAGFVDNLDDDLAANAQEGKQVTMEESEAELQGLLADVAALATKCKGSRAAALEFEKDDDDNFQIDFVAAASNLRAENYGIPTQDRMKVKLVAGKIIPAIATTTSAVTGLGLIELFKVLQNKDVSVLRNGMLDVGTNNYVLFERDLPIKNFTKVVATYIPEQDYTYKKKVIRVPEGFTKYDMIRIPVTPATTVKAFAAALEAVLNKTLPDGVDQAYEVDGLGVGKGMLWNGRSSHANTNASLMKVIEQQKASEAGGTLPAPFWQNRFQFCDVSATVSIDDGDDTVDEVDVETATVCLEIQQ

[3] = molecular target: Sialic acid-binding Ig-like lectin 9 (Homo sapiens) (UniProt Q9Y336); experiment: Hs-Siglec9 ALPHAscreen SOP 20170721; details: 10 µM
Sialic acid-binding Ig-like lectin 9 (Homo sapiens), sequence (Q9Y336 whole entry): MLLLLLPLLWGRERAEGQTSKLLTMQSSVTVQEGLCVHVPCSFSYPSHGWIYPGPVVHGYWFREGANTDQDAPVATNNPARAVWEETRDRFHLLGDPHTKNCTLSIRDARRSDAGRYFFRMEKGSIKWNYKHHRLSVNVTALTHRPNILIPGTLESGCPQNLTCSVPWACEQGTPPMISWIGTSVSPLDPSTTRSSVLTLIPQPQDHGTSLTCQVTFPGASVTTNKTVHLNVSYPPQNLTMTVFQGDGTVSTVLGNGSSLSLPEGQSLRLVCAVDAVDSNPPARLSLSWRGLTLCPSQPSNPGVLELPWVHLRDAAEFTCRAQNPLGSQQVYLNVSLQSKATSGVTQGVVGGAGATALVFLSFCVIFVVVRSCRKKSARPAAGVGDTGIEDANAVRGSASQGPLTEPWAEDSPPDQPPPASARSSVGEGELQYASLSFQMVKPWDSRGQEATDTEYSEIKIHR

[4] = tested on: Trypanosoma cruzi; experiment: Trypanosoma cruzi phosphomannomutase and mannose-1-phosphate guanylyltransferase assay; assay type: functional; details: 10 µM
[5] = molecular target: T2, Arginase-2, mitochondrial (Homo sapiens) (UniProt P78540); experiment: in vitro enzyme assay to detect the production of urea directly proportional to the activity of Arginase II; assay type: functional; details: 33.3 µM; further: in the data most compounds retested in dose-response had high values
T2 sequence (whole entry): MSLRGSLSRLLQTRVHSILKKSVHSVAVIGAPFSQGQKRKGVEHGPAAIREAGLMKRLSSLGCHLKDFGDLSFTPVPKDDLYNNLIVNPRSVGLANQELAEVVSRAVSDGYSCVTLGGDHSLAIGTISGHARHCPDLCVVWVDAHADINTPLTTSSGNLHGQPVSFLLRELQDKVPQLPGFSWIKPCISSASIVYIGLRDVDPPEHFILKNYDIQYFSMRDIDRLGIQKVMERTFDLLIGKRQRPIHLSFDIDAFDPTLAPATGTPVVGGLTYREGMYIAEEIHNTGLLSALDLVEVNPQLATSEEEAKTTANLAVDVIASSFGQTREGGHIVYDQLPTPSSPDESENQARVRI

[6] = molecular target: T3, Proteasome subunit beta (Trypanosoma cruzi) (UniProt O96673); experiment: Trypanosoma cruzi proteasome chymotrypsin-like activity (TcProtChymo) assay.; further: in the data most compounds retested in dose-response had high values; assay type: functional; details: 9.37 µM
T3 sequence (whole entry): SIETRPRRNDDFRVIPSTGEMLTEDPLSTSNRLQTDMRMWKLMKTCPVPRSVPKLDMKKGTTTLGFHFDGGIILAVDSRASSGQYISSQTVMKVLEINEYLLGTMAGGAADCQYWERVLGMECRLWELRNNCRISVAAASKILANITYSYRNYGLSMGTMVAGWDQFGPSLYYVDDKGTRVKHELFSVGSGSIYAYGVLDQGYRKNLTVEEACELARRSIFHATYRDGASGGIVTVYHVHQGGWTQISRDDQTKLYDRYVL

[7] = species on record: Homo sapiens; experiment: To identify inhibition of the IFN signalling (Jak-Stat) pathway via expression of an eGFP reporter gene under the control of an IFN-stimulated response element (ISRE) containing MxA promoter.; assay type: functional; details: 30 µM
[8] = molecular target: T4, Tyrosyl-tRNA synthetase, putative (Trypanosoma cruzi (strain CL Brener)) (UniProt Q4DSP6); experiment: Trypanosoma cruzi tyrosyl tRNA synthetase (TcYRS) _High Tyrosine SOP; assay type: functional; details: 30 µM; further: in the data most compounds retested in dose-response had high values
T4 sequence (whole entry): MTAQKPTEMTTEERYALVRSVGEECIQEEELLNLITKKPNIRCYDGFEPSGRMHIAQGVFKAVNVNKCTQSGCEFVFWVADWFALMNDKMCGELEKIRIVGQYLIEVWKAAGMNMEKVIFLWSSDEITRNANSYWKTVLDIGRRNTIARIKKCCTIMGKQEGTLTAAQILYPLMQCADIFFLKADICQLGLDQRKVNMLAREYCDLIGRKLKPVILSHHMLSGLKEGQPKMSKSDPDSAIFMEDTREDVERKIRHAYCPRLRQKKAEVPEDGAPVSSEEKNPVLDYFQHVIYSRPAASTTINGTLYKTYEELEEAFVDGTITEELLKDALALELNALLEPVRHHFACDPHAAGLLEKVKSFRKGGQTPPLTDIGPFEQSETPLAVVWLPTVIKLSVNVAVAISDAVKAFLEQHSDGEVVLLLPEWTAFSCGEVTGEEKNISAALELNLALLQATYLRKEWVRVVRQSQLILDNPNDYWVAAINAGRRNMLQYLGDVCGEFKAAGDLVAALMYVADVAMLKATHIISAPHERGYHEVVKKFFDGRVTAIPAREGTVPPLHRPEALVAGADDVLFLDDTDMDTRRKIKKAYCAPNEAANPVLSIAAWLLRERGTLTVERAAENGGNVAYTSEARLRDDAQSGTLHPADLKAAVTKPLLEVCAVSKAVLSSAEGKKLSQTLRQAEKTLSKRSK

[9] = molecular target: T4, Tyrosyl-tRNA synthetase, putative (Trypanosoma cruzi (strain CL Brener)); experiment: Trypanosoma cruzi tyrosyl tRNA synthetase (TcYRS) SOP; assay type: functional; details: 30 µM
[10] = molecular target: Chromo domain-containing protein 1 (Saccharomyces cerevisiae (strain ATCC 204508 / S288c) (Baker's yeast)) (UniProt P32657); experiment: ScCHD-1 Enzyme Inhibition Assay; assay type: functional; details: 30 µM; further: in the data most compounds retested in dose-response had high values
Chromo domain-containing protein 1 (Saccharomyces cerevisiae (strain ATCC 204508 / S288c) (Baker's yeast)), sequence (P32657 whole entry, the tested form may be a part): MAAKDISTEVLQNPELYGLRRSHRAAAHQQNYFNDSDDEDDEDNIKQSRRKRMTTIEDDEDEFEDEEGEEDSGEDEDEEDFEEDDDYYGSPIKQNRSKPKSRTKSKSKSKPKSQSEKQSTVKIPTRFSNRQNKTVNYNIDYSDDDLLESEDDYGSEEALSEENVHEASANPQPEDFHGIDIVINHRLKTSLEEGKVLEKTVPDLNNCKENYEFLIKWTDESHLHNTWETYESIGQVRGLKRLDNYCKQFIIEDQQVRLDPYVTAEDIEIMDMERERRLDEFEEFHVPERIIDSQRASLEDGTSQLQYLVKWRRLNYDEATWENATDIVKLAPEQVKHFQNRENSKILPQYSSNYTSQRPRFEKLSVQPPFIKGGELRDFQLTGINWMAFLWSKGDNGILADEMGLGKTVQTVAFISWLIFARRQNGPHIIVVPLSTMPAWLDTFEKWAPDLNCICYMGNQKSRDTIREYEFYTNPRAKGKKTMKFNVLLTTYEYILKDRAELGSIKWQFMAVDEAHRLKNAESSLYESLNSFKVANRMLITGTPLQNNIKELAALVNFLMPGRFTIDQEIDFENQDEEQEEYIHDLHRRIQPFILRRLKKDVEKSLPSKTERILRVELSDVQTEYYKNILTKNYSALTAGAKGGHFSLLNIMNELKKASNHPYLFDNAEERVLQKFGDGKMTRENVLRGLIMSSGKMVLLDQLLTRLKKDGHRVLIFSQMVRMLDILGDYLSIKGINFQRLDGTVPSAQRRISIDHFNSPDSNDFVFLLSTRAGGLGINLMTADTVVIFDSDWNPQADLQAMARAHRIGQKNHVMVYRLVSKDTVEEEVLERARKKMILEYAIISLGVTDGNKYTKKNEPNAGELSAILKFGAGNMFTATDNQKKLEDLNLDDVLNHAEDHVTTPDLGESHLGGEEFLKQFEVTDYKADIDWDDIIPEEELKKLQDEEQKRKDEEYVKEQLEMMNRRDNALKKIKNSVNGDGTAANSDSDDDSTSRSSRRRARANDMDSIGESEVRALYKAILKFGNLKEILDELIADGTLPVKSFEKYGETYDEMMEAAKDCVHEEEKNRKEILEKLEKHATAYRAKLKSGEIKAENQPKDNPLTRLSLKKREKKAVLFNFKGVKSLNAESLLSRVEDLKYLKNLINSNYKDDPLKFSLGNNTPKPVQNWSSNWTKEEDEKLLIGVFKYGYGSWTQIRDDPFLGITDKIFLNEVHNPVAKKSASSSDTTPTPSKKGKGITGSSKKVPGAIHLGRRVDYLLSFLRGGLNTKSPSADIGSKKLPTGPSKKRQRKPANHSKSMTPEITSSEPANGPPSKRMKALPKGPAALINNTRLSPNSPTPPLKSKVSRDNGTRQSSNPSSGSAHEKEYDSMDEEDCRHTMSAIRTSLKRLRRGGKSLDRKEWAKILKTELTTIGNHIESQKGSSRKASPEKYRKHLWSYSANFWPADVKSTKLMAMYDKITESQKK

Protein translocase subunit SecA (Escherichia coli (strain K12)), sequence (P10408 whole entry): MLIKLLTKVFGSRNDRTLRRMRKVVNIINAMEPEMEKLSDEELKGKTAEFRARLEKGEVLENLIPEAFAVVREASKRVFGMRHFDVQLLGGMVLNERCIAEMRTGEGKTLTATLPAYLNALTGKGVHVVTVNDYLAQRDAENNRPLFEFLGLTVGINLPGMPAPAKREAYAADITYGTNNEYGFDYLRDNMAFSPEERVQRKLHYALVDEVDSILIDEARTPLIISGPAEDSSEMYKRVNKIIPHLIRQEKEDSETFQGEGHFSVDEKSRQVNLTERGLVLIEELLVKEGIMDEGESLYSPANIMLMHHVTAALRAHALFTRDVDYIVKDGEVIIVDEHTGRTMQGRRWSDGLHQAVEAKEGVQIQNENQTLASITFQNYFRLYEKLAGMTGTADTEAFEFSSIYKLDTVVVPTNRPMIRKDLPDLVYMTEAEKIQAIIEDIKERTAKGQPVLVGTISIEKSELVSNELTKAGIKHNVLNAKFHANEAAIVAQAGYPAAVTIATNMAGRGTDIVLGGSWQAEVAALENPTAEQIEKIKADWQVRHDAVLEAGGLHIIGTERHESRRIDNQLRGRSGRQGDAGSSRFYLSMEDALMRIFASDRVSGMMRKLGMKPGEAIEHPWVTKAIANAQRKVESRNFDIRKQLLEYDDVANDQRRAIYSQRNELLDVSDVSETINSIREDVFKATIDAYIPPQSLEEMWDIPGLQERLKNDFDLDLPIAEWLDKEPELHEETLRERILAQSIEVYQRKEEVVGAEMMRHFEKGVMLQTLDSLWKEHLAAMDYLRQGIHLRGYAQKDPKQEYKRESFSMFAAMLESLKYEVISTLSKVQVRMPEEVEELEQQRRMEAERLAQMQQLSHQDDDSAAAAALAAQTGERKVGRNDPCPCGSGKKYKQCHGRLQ

COC[C@@]12CC[C@@H](N3CCOCC3)C[C@H]1CCN(c1ncccn1)C2
Percent Effect [1]: -6.56%
Percent Effect [2]: 13.5%
Percent Effect [3]: 17.1%
Percent Effect [4]: 6.5%
Percent Effect [5]: 19.9%
Percent Effect [6]: 14.7%
Percent Effect [7]: 0.0489%
Percent Effect [8]: 4.79%
Percent Effect [9]: 12.2%
Percent Effect [10]: 88.3%

CC(C)CN1CCC2(CCN(C(=O)c3ccc(F)cc3)CC2)C1=O
Percent Effect [1]: -1.91%
Percent Effect [2]: 19.5%
Percent Effect [3]: 0.691%
Percent Effect [4]: 1.5%
Percent Effect [5]: 0%
Percent Effect [6]: 6.27%
Percent Effect [7]: -20.9%
Percent Effect [8]: 11.6%
Percent Effect [9]: 22.5%
Percent Effect [10]: -8.66%

CCn1ccnc1CN1CCCN(C(=O)c2cccn2C)CC1
Percent Effect [1]: -5.36%
Percent Effect [2]: 12.8%
Percent Effect [3]: -19.1%
Percent Effect [4]: 14%
Percent Effect [5]: -2.46%
Percent Effect [6]: 8.79%
Percent Effect [7]: 4.83%
Percent Effect [8]: 2.39%
Percent Effect [9]: 20.5%
Percent Effect [10]: 31.3%

O=C1C(NCc2nnc3n2CCCC3)CCN1c1ccccc1 (stereo not given)
Percent Effect [1]: -2.98%
Percent Effect [2]: 10.3%
Percent Effect [3]: -1.63%
Percent Effect [4]: 8.17%
Percent Effect [5]: 7.79%
Percent Effect [6]: -2.99%
Percent Effect [7]: 18.5%
Percent Effect [8]: 3.35%
Percent Effect [9]: 13.2%
Percent Effect [10]: -2.81%

O=C(Nc1nnc(C2CC2)s1)NC1CCN(Cc2ccccc2)C1 (stereo not given)
Percent Effect [1]: -5.17%
Percent Effect [2]: 12.8%
Percent Effect [3]: -8.9%
Percent Effect [4]: -2.35%
Percent Effect [5]: 0.82%
Percent Effect [6]: 4.01%
Percent Effect [7]: 43.6%
Percent Effect [8]: 0.478%
Percent Effect [9]: 10.8%
Percent Effect [10]: -0.956%

Cc1cccc(CN2CCc3nnc(CN4CCCC4=O)n3CC2)n1
Percent Effect [1]: -3.64%
Percent Effect [2]: 14.3%
Percent Effect [3]: 1.97%
Percent Effect [4]: -2.06%
Percent Effect [5]: -2.28%
Percent Effect [6]: 8.67%
Percent Effect [7]: 9.65%
Percent Effect [8]: 4.83%
Percent Effect [9]: 10%
Percent Effect [10]: -8.05%

COC[C@@H]1CC[C@H]2[C@H](CCN2S(=O)(=O)c2ccc(OC)cc2)O1
Percent Effect [1]: -2.3%
Percent Effect [2]: -1.3%
Percent Effect [3]: 2.46%
Percent Effect [4]: -0.876%
Percent Effect [5]: -1.62%
Percent Effect [6]: 6.09%
Percent Effect [7]: -19.4%
Percent Effect [8]: -1.58%
Percent Effect [9]: 5.13%
Percent Effect [10]: 1.57%

Cc1cnn(CC2CN(CC(=O)NCc3ccccn3)CCO2)c1 (stereo not given)
Percent Effect [1]: -3.5%
Percent Effect [2]: 8%
Percent Effect [3]: 4.57%
Percent Effect [4]: 4.62%
Percent Effect [5]: -4.88%
Percent Effect [6]: 5.17%
Percent Effect [7]: 2.48%
Percent Effect [8]: 3.68%
Percent Effect [9]: 10.3%
Percent Effect [10]: -8.5%

CC(Cn1cccn1)NC(=O)NCc1cccs1 (stereo not given)
Percent Effect [1]: -2.75%
Percent Effect [2]: -66.7%
Percent Effect [3]: 2.38%
Percent Effect [4]: -4.82%
Percent Effect [5]: 0.887%
Percent Effect [6]: 13%
Percent Effect [7]: 10.9%
Percent Effect [8]: 3.68%
Percent Effect [9]: 7.69%
Percent Effect [10]: -11.3%

Cc1nc(CN2CCCC(CCc3c(F)cccc3F)C2)c[nH]1 (stereo not given)
Percent Effect [1]: -4.35%
Percent Effect [2]: -13.5%
Percent Effect [3]: 23.7%
Percent Effect [4]: 9.6%
Percent Effect [5]: -6.64%
Percent Effect [6]: 1.37%
Percent Effect [7]: 18.7%
Percent Effect [8]: 5.85%
Percent Effect [9]: 7.32%
Percent Effect [10]: 96.9%

O=C(c1ccno1)N1CCC2(CC1)C(=O)N(CC1CC1)c1ccccc12
Percent Effect [1]: -0.905%
Percent Effect [2]: -29.9%
Percent Effect [3]: -1.46%
Percent Effect [4]: -0.75%
Percent Effect [5]: 3.2%
Percent Effect [6]: 3%
Percent Effect [7]: 5.14%
Percent Effect [8]: 1.93%
Percent Effect [9]: 0%
Percent Effect [10]: -3.48%

CCc1nc(C2CCCN2CCCS(=O)(=O)c2ccccc2)no1 (stereo not given)
Percent Effect [1]: -2.94%
Percent Effect [2]: 15.4%
Percent Effect [3]: -14.9%
Percent Effect [4]: 2.16%
Percent Effect [5]: 0.41%
Percent Effect [6]: 13.1%
Percent Effect [7]: 6.1%
Percent Effect [8]: 4.31%
Percent Effect [9]: 22.9%
Percent Effect [10]: -3.94%

Source: ChEMBL document CHEMBL3988442, “University of Dundee, Small-Polar-MMV Screening Library” (2021)
